Assay results: the supplement of paper PMC10849652
Of roughly 7,900 targets only a part is listed; those with a hit were picked by preference. About 0.6% of all pairs of compound and target were hits.

Columns and labels:
Experiment in all cases: log2 fold change, soluble protein after heating vs DMSO (PISA); higher = thermal stabilisation; K562 cells, 10 uM, 30 min; active = over 0.2 and 3.5 SD of the protein, either way, in both replicates (recomputed)
saracatinib = compound: CN1CCN(CCOc2cc(OC3CCOCC3)c3c(Nc4c(Cl)ccc5c4OCO5)ncnc3c2)CC1 [saracatinib]
How it was run: (§1)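 For each measurement, 10 μM compound was applied for 30 min to K562 cells at 2×10^6 cells/mL. Aliquots were heated for 3 min across 48°C-58°C, pooled, and extracted in PBS with 0.5% NP-40 at 4°C; the supernatant after 21,000xg for 90 min was soluble protein. This was quantified by TMTpro 16plex LC-MS/MS with channel sums equalised, and thermal stability was reported relative to control samples from duplicates, on a log2 fold-change scale.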

sotrastaurin = compound: CN1CCN(c2nc(C3=C(c4c[nH]c5ccccc45)C(=O)NC3=O)c3ccccc3n2)CC1 [sotrastaurin]
How it was run: as §1

alvocidib = compound: CN1CC[C@H](c2c(O)cc(O)c3c(=O)cc(-c4ccccc4Cl)oc23)[C@H](O)C1 [alvocidib]
How it was run: as §1

Tubastatin A = compound: CN1CCc2c(c3ccccc3n2Cc2ccc(C(=O)NO)cc2)C1 [Tubastatin A]
How it was run: as §1

[1] = compound: CNC(=O)C1=CC=CC=C1NC2=NC(=NC=C2Cl)NC3=C(C=C(C=C3)N4CCOCC4)OC
How it was run: as §1

defactinib = compound: CNC(=O)c1ccc(Nc2ncc(C(F)(F)F)c(NCc3nccnc3N(C)S(C)(=O)=O)n2)cc1 [defactinib]
How it was run: as §1

rucaparib = compound: CNCc1ccc(-c2[nH]c3cc(F)cc4c3c2CCNC4=O)cc1 [rucaparib]
How it was run: as §1

[2] = compound: CNc1nc(-c2ccc3c(N)n[nH]c3c2)cc(N2C[C@@H](C(=O)NC3CCCCC3)CC[C@H]2C)n1
How it was run: as §1

encorafenib = compound: COC(=O)N[C@@H](C)CNc1nccc(-c2cn(C(C)C)nc2-c2cc(Cl)cc(NS(C)(=O)=O)c2F)n1 [encorafenib]
How it was run: as §1

[3] = compound: COC(=O)[C@H](CCSC)NC(=O)C1=C(C=C(C=C1)NC[C@H](CS)N)C2=CC=CC=C2
How it was run: as §1

[4] = compound: COC1=CC=C(C=C1)CN2C=CC3=C2C=C(C=C3)C(=O)NO
How it was run: as §1

filanesib = compound: CON(C)C(=O)N1N=C(c2cc(F)ccc2F)S[C@@]1(CCCN)c1ccccc1 [filanesib]
How it was run: as §1

zotarolimus = compound: CO[C@H]1C[C@@H]2CC[C@@H](C)[C@@](O)(O2)C(=O)C(=O)N2CCCC[C@H]2C(=O)O[C@H]([C@H](C)C[C@@H]2CC[C@H](n3cnnn3)[C@H](OC)C2)CC(=O)[C@H](C)/C=C(\C)[C@@H](O)[C@@H](OC)C(=O)[C@H](C)C[C@H](C)/C=C/C=C/C=C/1C [zotarolimus]
How it was run: as §1

idasanutlin = compound: COc1cc(C(=O)O)ccc1NC(=O)[C@@H]1N[C@@H](CC(C)(C)C)[C@](C#N)(c2ccc(Cl)cc2F)[C@H]1c1cccc(Cl)c1F [idasanutlin]
How it was run: as §1

alisertib = compound: COc1cc(Nc2ncc3c(n2)-c2ccc(Cl)cc2C(c2c(F)cccc2OC)=NC3)ccc1C(=O)O [alisertib]
How it was run: as §1

[5] = compound: COc1cc2nc(-c3cc(F)ccc3O)nc(N[C@@H]3CNC[C@H]3C(C)(C)O)c2cc1OC
How it was run: as §1

gefitinib = compound: COc1cc2ncnc(Nc3ccc(F)c(Cl)c3)c2cc1OCCCN1CCOCC1 [gefitinib]
How it was run: as §1

[6] = compound: COc1cccc2cc(-c3nc([C@H]4CC[C@H](C(=O)O)CC4)n4ncnc(N)c34)[nH]c12
How it was run: as §1

lapatinib = compound: CS(=O)(=O)CCNCc1ccc(-c2ccc3ncnc(Nc4ccc(OCc5cccc(F)c5)c(Cl)c4)c3c2)o1 [lapatinib]
How it was run: as §1

pictilisib = compound: CS(=O)(=O)N1CCN(Cc2cc3nc(-c4cccc5[nH]ncc45)nc(N4CCOCC4)c3s2)CC1 [pictilisib]
How it was run: as §1

Measured: log2 fold change

SMG1 (UniProt Q96Q15)
inactive: saracatinib -0.039 | sotrastaurin 0.041 | alvocidib -0.085 | Tubastatin A 0.014 | [1] 0.042 | defactinib 0 | rucaparib 0.025 | [2] -0.12 | encorafenib 0.023 | [3] 0.017 | [4] -0.142 | filanesib 0.061 | zotarolimus -0.001 | idasanutlin -0.038 | alisertib -0.002 | [5] 0.055 | gefitinib 0.008 | [6] -0.047 | lapatinib 0.003 | pictilisib 0.018

SLC25A4 (UniProt P12235)
Sequence of UniProt P12235 (P12235 whole entry, looked up): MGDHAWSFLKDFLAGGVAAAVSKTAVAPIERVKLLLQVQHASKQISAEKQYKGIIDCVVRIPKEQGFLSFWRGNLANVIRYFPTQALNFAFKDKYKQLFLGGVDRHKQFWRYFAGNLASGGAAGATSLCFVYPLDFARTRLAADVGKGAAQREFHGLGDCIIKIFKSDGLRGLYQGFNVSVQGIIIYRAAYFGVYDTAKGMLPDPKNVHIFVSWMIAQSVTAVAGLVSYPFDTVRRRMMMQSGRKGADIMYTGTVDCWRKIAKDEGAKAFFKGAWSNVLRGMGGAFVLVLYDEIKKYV
inactive: saracatinib -0.022 | sotrastaurin 0.029 | alvocidib 0.068 | Tubastatin A -0.138 | [1] 0.044 | defactinib 0.012 | rucaparib -0.061 | [2] -0.026 | encorafenib -0.001 | [3] 0.019 | [4] -0.012 | filanesib -0.024 | zotarolimus -0.018 | idasanutlin 0.003 | alisertib 0.014 | [5] 0.039 | gefitinib 0.006 | [6] -0.012 | lapatinib -0.026 | pictilisib 0.115

SLC39A11 (UniProt Q8N1S5)
active: rucaparib -0.518
inactive: saracatinib 0.098 | sotrastaurin 0.127 | alvocidib 0.02 | Tubastatin A -0.164 | [1] -0.223 | defactinib 0.074 | [2] -0.015 | encorafenib -0.077 | [3] -0.082 | [4] -0.014 | filanesib -0.01 | zotarolimus -0.078 | idasanutlin -0.056 | alisertib -0.113 | [5] -0.04 | gefitinib 0.001 | [6] 0.047 | lapatinib -0.038 | pictilisib -0.117

SMAD9 (UniProt O15198)
inactive: saracatinib 0.076 | sotrastaurin 0.078 | alvocidib -0.065 | Tubastatin A -0.003 | [1] -0.013 | defactinib -0.076 | rucaparib -0.094 | [2] 0.055 | encorafenib -0.001 | [3] -0.049 | [4] -0.002 | filanesib 0.009 | zotarolimus -0.033 | idasanutlin -0.132 | alisertib -0.014 | [5] -0.012 | gefitinib 0.066 | [6] -0.005 | lapatinib 0.051 | pictilisib 0.148

TGFBRAP1 (UniProt Q8WUH2)
inactive: saracatinib -0.124 | sotrastaurin 0.048 | alvocidib -0.008 | Tubastatin A 0.134 | [1] 0.047 | defactinib -0.061 | rucaparib 0.097 | [2] -0.051 | encorafenib 0.076 | [3] -0.109 | [4] 0.092 | filanesib -0.006 | zotarolimus -0.031 | idasanutlin -0.137 | alisertib 0.046 | [5] 0.092 | gefitinib 0.047 | [6] -0.103 | lapatinib -0.098 | pictilisib -0.136

SLK isoform 2 (UniProt Q9H2G2)
inactive: saracatinib -0.015 | sotrastaurin -0.192 | alvocidib -0.031 | Tubastatin A 0.025 | [1] 0.079 | defactinib -0.089 | rucaparib 0.048 | [2] 0.02 | encorafenib 0.052 | [3] 0.012 | [4] 0.001 | filanesib 0.042 | zotarolimus -0.007 | idasanutlin -0.008 | alisertib -0.045 | [5] -0.103 | gefitinib 0.025 | [6] -0.079 | lapatinib -0.193
active: pictilisib 0.212

SLC27A4 (UniProt Q6P1M0)
inactive: saracatinib -0.035 | sotrastaurin 0.035 | alvocidib -0.09 | Tubastatin A -0.005 | [1] -0.083 | defactinib -0.084 | rucaparib 0.06 | [2] 0.072 | encorafenib 0.018 | [3] -0.05 | [4] 0.134 | filanesib 0.038 | zotarolimus 0.056 | idasanutlin -0.084 | alisertib -0.001 | [5] 0.032 | gefitinib 0.033 | [6] -0.022 | lapatinib 0.055 | pictilisib -0.078

SUCLG1 (UniProt P53597)
Sequence of UniProt P53597 (P53597 whole entry, looked up): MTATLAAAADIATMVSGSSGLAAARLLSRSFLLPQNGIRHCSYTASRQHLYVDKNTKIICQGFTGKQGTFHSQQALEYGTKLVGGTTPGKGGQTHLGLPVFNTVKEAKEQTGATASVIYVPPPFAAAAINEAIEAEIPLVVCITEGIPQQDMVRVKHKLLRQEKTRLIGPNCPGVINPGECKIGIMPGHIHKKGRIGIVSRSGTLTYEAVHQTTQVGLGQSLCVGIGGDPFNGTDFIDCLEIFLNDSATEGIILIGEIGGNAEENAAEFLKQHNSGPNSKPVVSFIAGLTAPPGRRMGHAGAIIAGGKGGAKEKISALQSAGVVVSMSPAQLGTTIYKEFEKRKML
inactive: saracatinib 0.042 | sotrastaurin 0.019 | alvocidib -0.028 | Tubastatin A -0.005 | [1] 0.015 | defactinib -0.057 | rucaparib 0.016 | [2] -0.006 | encorafenib -0.001 | [3] 0.016 | [4] -0.046 | filanesib -0.107 | zotarolimus 0.004 | idasanutlin -0.107 | alisertib 0.037 | [5] 0.051 | gefitinib -0.01 | [6] 0.041 | lapatinib -0.043 | pictilisib 0.003

TCOF1 isoform 4 (UniProt Q13428)
Sequence of UniProt Q13428 (Q13428 whole entry, looked up): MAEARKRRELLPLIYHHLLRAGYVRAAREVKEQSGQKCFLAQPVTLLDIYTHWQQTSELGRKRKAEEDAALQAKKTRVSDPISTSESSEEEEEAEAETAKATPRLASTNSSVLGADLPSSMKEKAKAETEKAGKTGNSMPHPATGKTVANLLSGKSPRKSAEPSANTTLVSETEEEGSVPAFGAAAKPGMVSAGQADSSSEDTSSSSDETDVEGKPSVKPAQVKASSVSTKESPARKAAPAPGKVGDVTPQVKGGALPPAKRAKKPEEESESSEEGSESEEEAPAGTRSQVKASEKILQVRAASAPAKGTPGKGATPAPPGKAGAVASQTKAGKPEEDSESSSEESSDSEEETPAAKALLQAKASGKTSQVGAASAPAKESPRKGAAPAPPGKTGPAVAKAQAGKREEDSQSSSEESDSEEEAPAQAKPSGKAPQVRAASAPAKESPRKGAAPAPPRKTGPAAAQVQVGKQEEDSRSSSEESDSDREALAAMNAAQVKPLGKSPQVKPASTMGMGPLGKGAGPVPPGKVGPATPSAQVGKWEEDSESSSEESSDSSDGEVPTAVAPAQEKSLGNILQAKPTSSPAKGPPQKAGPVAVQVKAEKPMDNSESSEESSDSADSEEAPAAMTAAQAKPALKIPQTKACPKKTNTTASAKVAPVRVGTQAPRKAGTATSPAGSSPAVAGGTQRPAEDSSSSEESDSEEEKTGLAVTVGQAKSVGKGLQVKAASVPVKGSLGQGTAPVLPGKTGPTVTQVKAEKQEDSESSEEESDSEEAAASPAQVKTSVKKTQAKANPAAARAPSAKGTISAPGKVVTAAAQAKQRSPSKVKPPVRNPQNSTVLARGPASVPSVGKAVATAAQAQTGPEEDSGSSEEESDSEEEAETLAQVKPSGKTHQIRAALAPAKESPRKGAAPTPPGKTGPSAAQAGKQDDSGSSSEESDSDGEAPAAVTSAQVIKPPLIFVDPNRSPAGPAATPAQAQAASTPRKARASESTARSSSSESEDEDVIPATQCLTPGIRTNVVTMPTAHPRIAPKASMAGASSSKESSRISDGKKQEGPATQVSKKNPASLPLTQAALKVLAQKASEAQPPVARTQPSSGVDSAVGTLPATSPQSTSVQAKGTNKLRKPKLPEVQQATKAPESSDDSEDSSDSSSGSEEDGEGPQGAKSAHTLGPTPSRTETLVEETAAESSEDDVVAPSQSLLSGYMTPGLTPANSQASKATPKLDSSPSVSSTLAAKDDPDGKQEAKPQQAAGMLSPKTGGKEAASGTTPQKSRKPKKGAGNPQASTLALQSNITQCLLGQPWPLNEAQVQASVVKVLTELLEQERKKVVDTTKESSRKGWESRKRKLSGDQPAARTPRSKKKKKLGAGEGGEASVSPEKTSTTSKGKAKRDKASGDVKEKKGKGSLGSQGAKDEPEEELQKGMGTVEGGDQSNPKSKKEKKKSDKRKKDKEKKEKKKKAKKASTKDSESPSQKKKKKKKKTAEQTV
inactive: saracatinib 0.016 | sotrastaurin -0.064 | alvocidib 0.012 | Tubastatin A 0.013 | [1] -0.006 | defactinib -0.033 | rucaparib 0.02 | [2] -0.038 | encorafenib 0.002 | [3] 0.026 | [4] 0.002 | filanesib 0.028 | zotarolimus -0.011 | idasanutlin 0.092 | alisertib -0.061 | [5] -0.051 | gefitinib -0.01 | [6] -0.002 | lapatinib 0.017 | pictilisib 0.028

SLC29A3 (UniProt Q9BZD2)
Sequence of UniProt Q9BZD2 (Q9BZD2 whole entry, looked up): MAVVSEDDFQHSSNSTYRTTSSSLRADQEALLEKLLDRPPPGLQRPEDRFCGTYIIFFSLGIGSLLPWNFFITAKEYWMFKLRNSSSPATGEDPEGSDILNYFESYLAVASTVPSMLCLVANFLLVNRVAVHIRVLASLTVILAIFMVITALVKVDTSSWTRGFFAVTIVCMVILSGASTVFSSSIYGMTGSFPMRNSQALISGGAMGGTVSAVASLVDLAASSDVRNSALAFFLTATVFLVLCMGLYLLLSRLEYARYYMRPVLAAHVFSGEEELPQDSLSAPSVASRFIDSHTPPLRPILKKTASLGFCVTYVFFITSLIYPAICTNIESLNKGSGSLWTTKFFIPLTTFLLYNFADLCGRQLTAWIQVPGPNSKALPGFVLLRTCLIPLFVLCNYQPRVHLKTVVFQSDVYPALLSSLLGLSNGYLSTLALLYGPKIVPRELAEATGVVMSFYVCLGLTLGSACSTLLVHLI
inactive: saracatinib 0.089 | sotrastaurin 0.056 | alvocidib 0.045 | Tubastatin A 0.092 | [1] 0.105 | defactinib 0.013 | rucaparib -0.083 | [2] -0.018 | encorafenib -0.05 | [3] 0.055 | [4] 0.009 | filanesib -0.258 | zotarolimus -0.015 | idasanutlin -0.113 | alisertib 0 | [5] -0.08 | gefitinib -0.08 | [6] 0.019 | lapatinib -0.118

SNX1 (UniProt Q13596)
Sequence of UniProt Q13596 (Q13596 whole entry, looked up): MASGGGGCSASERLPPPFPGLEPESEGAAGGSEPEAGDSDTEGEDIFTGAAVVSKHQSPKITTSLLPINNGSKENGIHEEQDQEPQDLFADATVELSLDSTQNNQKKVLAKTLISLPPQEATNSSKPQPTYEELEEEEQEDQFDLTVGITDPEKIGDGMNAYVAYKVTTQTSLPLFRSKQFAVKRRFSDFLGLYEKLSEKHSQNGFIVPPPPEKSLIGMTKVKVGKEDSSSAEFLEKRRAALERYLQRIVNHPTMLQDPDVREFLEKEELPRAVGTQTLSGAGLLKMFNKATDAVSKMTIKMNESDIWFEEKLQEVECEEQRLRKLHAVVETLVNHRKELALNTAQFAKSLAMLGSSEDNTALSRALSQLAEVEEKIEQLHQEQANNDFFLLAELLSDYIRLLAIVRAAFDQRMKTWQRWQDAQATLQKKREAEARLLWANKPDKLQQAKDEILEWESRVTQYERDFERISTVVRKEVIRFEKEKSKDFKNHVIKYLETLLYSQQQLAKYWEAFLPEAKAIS
inactive: saracatinib 0.006 | sotrastaurin -0.006 | alvocidib -0.084 | Tubastatin A -0.021 | [1] -0.112 | defactinib -0.036 | rucaparib -0.023 | [2] 0.028 | encorafenib 0.024 | [3] -0.026 | [4] -0.021 | filanesib -0.182 | zotarolimus 0.042 | idasanutlin -0.013 | alisertib -0.003 | [5] -0.063 | gefitinib -0.165 | [6] 0 | lapatinib -0.027 | pictilisib -0.205

TARBP1 (UniProt Q13395)
Sequence of UniProt Q13395 (Q13395 whole entry, looked up): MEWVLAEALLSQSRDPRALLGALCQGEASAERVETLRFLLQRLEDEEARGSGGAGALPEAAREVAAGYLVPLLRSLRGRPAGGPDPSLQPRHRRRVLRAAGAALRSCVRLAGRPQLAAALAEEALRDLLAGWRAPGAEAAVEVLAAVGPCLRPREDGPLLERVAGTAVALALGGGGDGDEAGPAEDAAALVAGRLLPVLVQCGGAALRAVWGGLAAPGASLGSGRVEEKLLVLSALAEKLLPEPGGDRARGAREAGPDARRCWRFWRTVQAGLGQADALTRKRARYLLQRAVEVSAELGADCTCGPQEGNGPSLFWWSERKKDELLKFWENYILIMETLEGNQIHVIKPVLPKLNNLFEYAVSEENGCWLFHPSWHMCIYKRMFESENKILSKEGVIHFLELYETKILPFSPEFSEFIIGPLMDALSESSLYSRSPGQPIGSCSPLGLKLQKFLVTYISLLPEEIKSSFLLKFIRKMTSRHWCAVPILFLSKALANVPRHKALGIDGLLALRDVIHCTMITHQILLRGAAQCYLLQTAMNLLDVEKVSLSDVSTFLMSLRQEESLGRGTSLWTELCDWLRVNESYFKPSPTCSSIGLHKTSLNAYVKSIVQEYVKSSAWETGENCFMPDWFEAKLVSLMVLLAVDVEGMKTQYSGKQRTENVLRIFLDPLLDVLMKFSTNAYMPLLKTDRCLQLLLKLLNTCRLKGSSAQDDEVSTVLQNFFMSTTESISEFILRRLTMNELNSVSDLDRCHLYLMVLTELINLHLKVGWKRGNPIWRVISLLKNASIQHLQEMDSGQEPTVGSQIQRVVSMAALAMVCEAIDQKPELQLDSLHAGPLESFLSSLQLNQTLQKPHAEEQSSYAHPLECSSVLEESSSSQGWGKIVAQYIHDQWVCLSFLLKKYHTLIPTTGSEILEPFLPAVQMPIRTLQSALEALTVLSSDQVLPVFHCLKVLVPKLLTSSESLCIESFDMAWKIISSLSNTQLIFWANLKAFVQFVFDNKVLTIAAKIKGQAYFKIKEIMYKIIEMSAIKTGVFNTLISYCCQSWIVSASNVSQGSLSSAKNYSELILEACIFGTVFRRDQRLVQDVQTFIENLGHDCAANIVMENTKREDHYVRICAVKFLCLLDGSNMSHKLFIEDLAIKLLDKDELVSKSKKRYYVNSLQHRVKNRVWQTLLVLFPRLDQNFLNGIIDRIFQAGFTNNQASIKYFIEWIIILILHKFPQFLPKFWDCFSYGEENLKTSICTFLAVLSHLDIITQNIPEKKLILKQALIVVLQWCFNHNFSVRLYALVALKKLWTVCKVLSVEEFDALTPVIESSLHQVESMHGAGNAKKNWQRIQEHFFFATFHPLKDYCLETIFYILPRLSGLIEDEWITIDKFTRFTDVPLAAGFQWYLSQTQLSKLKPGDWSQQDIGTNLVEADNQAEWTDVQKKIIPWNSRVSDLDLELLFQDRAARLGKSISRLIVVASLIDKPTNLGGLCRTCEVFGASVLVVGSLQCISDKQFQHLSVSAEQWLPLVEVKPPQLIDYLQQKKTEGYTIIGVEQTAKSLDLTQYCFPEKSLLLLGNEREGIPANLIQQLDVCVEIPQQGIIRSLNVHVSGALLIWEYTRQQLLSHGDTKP
inactive: saracatinib 0.026 | sotrastaurin -0.036 | alvocidib -0.031 | Tubastatin A -0.033 | [1] 0.021 | defactinib -0.026 | rucaparib 0.042 | [2] -0.027 | encorafenib -0.041 | [3] 0.014 | [4] -0.036 | filanesib -0.077 | zotarolimus 0.105 | idasanutlin -0.027 | alisertib 0.096 | [5] 0.049 | gefitinib -0.026 | [6] -0.019 | lapatinib -0.015 | pictilisib -0.078

TIMM10 (UniProt P62072)
Sequence of UniProt P62072 (P62072 whole entry, looked up): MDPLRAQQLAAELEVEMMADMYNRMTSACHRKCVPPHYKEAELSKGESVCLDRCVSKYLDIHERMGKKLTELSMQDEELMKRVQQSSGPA
inactive: saracatinib -0.058 | sotrastaurin 0.018 | alvocidib 0.08 | Tubastatin A -0.027 | [1] -0.015 | defactinib -0.073 | rucaparib -0.062 | [2] 0.039 | encorafenib -0.013 | [3] 0.002 | [4] -0.043 | filanesib -0.038 | zotarolimus -0.023 | idasanutlin -0.019 | alisertib 0.01 | [5] -0.12 | gefitinib 0.015 | [6] 0.03 | lapatinib -0.026 | pictilisib 0.008

TIMM13 (UniProt Q9Y5L4)
active: [5] -0.3
inactive: saracatinib 0.065 | sotrastaurin -0.007 | alvocidib -0.035 | Tubastatin A -0.007 | [1] 0.007 | defactinib -0.038 | rucaparib -0.028 | [2] 0.043 | encorafenib 0.044 | [3] 0 | [4] 0.206 | filanesib -0.091 | zotarolimus 0.042 | idasanutlin -0.043 | alisertib -0.006 | gefitinib -0.002 | [6] -0.01 | lapatinib 0.027 | pictilisib -0.056

SRP72 (UniProt O76094)
inactive: saracatinib -0.102 | sotrastaurin -0.181 | alvocidib 0.069 | Tubastatin A 0.119 | [1] 0.04 | defactinib -0.035 | rucaparib 0.184 | [2] 0.055 | encorafenib 0.155 | [3] -0.134 | [4] 0.003 | filanesib 0.075 | zotarolimus 0.048 | idasanutlin -0.045 | alisertib -0.131 | [5] 0.023 | gefitinib 0.007 | [6] -0.235 | lapatinib -0.043 | pictilisib 0

SSR3 isoform 2 (UniProt Q9UNL2)
Sequence of UniProt Q9UNL2 (Q9UNL2 whole entry, looked up): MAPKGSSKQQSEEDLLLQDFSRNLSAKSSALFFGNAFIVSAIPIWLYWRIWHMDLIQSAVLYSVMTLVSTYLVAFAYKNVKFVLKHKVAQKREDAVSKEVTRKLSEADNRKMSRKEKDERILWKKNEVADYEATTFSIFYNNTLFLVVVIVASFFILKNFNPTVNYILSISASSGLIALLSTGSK
inactive: saracatinib 0.153 | sotrastaurin 0.083 | alvocidib -0.108 | Tubastatin A -0.04 | [1] 0.006 | defactinib -0.006 | rucaparib -0.049 | [2] -0.052 | encorafenib 0.001 | [3] 0.086 | [4] -0.236 | filanesib -0.107 | zotarolimus 0.087 | idasanutlin 0.066 | alisertib -0.015 | [5] -0.013 | gefitinib 0.003 | [6] 0.08 | lapatinib 0.006 | pictilisib -0.096
